Results reported in PubChem BioAssay.
Results filed as inconclusive are left out. The source made the active and inactive calls.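 How the source made its calls, unless noted: active means inhibition above the screen-wide mean plus 3 SD, about 51%; inactive means the rest.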

How the values were obtained:
[1] = yeast TOR pathway RPL19A-GFP modulators, primary screen, cell-based, S. cerevisiae, multiplex flow cytometry (AID 1862; in the data active means percent of DMSO control GFP below about 86%;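 further: lower values mimic rapamycin by blocking the RPL19A rise seen in DMSO cells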); conditions: S. cerevisiae RPL19A-GFP strain, flow cytometry fluorescence, 3 h; at 10 µM; stronger effect = lower value
[2] = modulators of MEP2-GFP levels in yeast, primary screen, S. cerevisiae, multiplex flow cytometry (AID 1867;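 active means GFP response, as percent of the DMSO control, above the screen-wide mean plus 3 SD, about 139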;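 further: median GFP channel fluorescence of barcode-gated MEP2-GFP cells measured by flow cytometry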); conditions: S. cerevisiae MEP2-GFP strain, 3 h, at 10 µM, stronger effect = higher value, 100% means same as DMSO wells
[3] = modulators of CIT2-GFP expression in yeast, primary screen, S. cerevisiae, GFP fusion, multiplex flow cytometry (AID 1870;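 active means percent response above a set limit, the screen-wide mean plus 3 SD, cut at about 130% in these data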;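 further: barcoded CIT2-GFP strain pooled with four other GFP strains with rapamycin as positive control; median GFP fluorescence per well over plate mean of DMSO wells so 100% = DMSO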); conditions: 3 h, at 10 µM, stronger effect = higher value
[4] = modulators of LAP4-GFP expression in yeast, primary screen, S. cerevisiae, multiplex flow cytometry (AID 1873;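 active means GFP signal, as percent of the solvent control, above the screen mean plus 3 SD, about 149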); conditions: 3 h, at 10 µM, stronger effect = higher value
[5] = modulators of AGP1-GFP expression in yeast TOR pathway, primary screen, cell-based, multiplex flow cytometry, S. cerevisiae (AID 1887;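 active means GFP signal above the screen-wide mean plus 3 SD, that is over about 124.5% of the solvent control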;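 further: AGP1-GFP fusion strain of S. cerevisiae within a five-strain barcoded multiplex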); conditions: 3 h, at 10 µM, stronger effect = higher value
[6] = inhibitors of CD8+ T cell-vesicle binding, pilot screen, LFA-1/ICAM-1 modulator project, MLPCN validation set, flow cytometry (AID 2523;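 active means response below a set limit, under 55% cells CD8-positive and vesicle-bound, and CD8 cells' 90th-percentile brightness under 279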;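 on vesicle binding response: mean PE anti-B7-1 fluorescence of CD8+ cells relative to row control; 100% = QL9-loaded vesicles with DMSO vehicle in the same plate row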); conditions: 2C mouse CD8+ T cells, at 7 µM, stronger effect = lower value; double positive events: measured here: CD8+/vesicle+ event percentage
[7] = target: Integrin beta-1 (Homo sapiens) + Integrin alpha-4 (Homo sapiens) (UniProt P13612+P05556); assay: inhibition of HUTS-21 binding to VLA-4, pilot screen, VLA-4 allosteric modulator project, U937 cells, HUTS-21 mAb, flow cytometry, validation set (AID 2674;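 active means inhibition above 50%, about 3 SD of the validation set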;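 further: antibody binding induced by the VLA-4 ligand LDV present at three times its Kd; 0% = LDV ligand with antibody and no compound and 100% = antibody without LDV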); conditions: HUTS-21 LIBS mAb binding, at 6.7 µM, stronger effect = higher value, binding induced by LDV ligand
[8] = superoxide lowering in aged yeast cells, pilot screen, validation compound set (AID 2706;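 active means superoxide response below 65% of plate, a cut near 3 SD across the whole screen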;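 further: yeast exposed to compound for one week at 30 degrees C before staining; 100% = mean of all compound wells on the same plate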); conditions: S. cerevisiae aging, superoxide DHE fluorescence; at 10 µM; stronger effect = lower value
[9] = target: Beta-adrenergic receptor kinase 1 (Homo sapiens) (UniProt P25098); assay: GRK2 binders displacing RNA aptamer, biochemical, validation, human GRK2, bead flow cytometry (AID 488806;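 active means aptamer binding inhibition above 30%, about 3 SD of noise from non-fluorescent compounds; inactive means inhibition at or below 30%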); conditions: bead-bound GRK2, FAM-aptamer displacement, at 10 µM, stronger effect = higher value
[10] = target: Beta-2 adrenergic receptor (Homo sapiens) (UniProt P07550); assay: beta2AR agonists driving receptor internalization, pilot screen, cell-based, FAP fluorogen, flow cytometry, validation set (AID 504459;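 active means percent response above 42, roughly 3 SD of non-fluorescent test compounds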;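 further: agonist-driven loss of surface beta2AR via internalization measured by FAP dye flow cytometry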); conditions: Am2.2-beta2AR cells, FAP surface receptor flow cytometry; at 10 µM; stronger effect = higher value
[11] = target: AP-2 complex subunit beta (Homo sapiens) (UniProt P63010); assay: inhibitors of arrestin peptide binding to AP2, pilot screen, biochemical, validation set, GST-AP2 beads, flow cytometry (AID 504541;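 active means inhibition above 54%, about 3 SD of non-fluorescent compounds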;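 further: AP2 carries R879A mutation and is captured from E. coli lysate; bead-bound FITC arrestin peptide fluorescence measuring arrestin peptide binding to AP2; 0% = DMSO wells and 100% = excess unlabeled arrestin peptide control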); conditions: FITC arrestin peptide, at 10 µM, stronger effect = higher value, AP2 beta2 appendage fragment, R879A mutant
[12] = yeast V-ATPase proton transport modulators, S. cerevisiae, pHLuorin, HTS validation (AID 504600; in the data active means response above about 15%;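 further: plate controls were DMSO for no effect and reference compound for full effect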); conditions: S. cerevisiae pHLuorin cytosolic pH, at 10 µM, stronger effect = higher value
[13] = tested on: anti-desmoglein-3 scFv antibody binding to human DSG3; assay: inhibitors of anti-DSG3 scFv binding to DSG3, pilot screen, biochemical, validation compound set, bead-based, flow cytometry (AID 588368;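 active means binding below the plate cutoff, the plate median minus 3 SD, with a reading above zero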;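 further: signal is the median channel fluorescence of bead-bound GFP antibody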); conditions: Protein G beads, DSG3-Fc, scFv-GFP binding, at 10 µM, stronger effect = lower value
[14] = inhibitors of fungal efflux pumps CDR1, CDR2, MDR1, pilot screen, validation compound set, multiplex, phenotypic (AID 588506;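 active means efflux inhibition above 0.42, the validation set average plus 4 SD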;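 further: Nile Red retained in cells so higher fluorescence means more efflux inhibition; 0 = negative control wells and 1 = enniatin B 25 µM full block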); conditions: S. cerevisiae pump-expressing triplex, Nile Red efflux flow cytometry; at 10 µM; stronger effect = higher value; the pumps come from Candida albicans
[15] = target: ATP-binding cassette sub-family B member 6 (Homo sapiens) (UniProt Q9NP58); assay: ABCB6 transporter inhibitors, pilot screen, K562-ABCB6 cells, flow cytometry, validation set (AID 588550); conditions: K562-ABCB6 porphyrin accumulation, 1 h, at 10 µM, stronger effect = higher value;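 further: 0% = DMSO wells and 100% = benzethonium chloride 70 µM positive control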
[16] = promoters of myeloid differentiation in arrested cells, primary screen, cell-based, GFP/MAC1 double positive, flow cytometry, validation set (AID 588685;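 active means differentiation response of at least 50%, scaled between solvent and reference control, from cells with both markers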;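 further: compound exposure lasts four days before antibody staining and flow analysis; 0% = DMSO wells and 100% = 5 µM fulvestrant positive control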); conditions: ER-HoxA9 marrow cells, stronger effect = higher value, normalized: vehicle 0, fulvestrant 100

Sequence of AP-2 complex subunit beta (Homo sapiens) (P63010 whole entry, looked up, the tested form may be a part, one chain of several): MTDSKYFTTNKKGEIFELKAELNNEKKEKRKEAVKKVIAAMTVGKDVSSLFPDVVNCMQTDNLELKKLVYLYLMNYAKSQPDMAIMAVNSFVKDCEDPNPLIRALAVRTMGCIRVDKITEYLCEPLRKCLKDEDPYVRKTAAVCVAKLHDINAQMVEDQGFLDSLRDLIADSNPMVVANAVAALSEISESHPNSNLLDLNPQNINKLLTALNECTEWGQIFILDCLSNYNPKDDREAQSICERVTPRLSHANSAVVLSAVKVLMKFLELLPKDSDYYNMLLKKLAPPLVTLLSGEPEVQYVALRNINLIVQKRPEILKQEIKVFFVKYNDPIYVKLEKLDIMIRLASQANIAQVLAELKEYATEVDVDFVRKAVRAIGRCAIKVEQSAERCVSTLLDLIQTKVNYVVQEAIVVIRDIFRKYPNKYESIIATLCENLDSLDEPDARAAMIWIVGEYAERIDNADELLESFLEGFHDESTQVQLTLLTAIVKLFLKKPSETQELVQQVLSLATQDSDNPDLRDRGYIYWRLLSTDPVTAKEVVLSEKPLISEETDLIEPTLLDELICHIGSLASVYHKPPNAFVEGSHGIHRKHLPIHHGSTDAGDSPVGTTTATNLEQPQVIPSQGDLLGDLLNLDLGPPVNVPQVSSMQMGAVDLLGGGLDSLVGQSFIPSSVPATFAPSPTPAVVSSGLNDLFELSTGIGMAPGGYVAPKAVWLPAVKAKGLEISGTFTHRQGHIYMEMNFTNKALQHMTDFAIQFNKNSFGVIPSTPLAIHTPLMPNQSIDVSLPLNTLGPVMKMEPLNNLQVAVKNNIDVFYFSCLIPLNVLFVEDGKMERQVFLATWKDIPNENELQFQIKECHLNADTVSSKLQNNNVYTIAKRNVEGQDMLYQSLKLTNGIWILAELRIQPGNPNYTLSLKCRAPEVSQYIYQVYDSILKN
Sequence of Beta-adrenergic receptor kinase 1 (Homo sapiens) (P25098 whole entry, looked up): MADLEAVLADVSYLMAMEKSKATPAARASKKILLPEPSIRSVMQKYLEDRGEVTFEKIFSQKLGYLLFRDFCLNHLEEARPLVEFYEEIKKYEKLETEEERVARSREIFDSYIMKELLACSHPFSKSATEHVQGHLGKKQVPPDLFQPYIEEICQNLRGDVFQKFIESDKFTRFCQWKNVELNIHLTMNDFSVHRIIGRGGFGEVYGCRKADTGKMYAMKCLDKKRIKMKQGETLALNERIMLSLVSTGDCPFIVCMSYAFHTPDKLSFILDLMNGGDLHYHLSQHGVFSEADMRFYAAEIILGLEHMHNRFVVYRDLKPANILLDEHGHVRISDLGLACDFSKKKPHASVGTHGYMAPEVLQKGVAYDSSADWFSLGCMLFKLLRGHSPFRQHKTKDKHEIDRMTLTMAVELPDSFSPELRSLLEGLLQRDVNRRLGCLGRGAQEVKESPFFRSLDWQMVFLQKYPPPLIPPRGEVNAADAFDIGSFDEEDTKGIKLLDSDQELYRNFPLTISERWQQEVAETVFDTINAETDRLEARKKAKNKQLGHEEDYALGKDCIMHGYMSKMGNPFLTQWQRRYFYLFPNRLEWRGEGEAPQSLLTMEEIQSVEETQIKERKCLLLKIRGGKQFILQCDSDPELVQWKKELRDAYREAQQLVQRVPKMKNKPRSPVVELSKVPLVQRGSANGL
Sequence of Beta-2 adrenergic receptor (Homo sapiens) (P07550 whole entry, looked up): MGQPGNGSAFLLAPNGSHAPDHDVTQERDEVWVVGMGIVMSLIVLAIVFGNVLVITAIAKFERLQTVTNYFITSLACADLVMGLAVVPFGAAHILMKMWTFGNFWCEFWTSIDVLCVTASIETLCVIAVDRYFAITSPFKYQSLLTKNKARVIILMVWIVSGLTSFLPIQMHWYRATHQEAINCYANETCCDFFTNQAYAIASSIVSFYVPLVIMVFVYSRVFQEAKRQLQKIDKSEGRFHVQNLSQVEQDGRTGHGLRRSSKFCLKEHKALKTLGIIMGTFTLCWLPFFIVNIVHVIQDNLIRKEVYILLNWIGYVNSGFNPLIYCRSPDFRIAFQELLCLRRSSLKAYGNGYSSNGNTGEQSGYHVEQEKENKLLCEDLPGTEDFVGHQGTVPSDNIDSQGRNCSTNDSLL
Sequence of ATP-binding cassette sub-family B member 6 (Homo sapiens) (Q9NP58 whole entry, looked up): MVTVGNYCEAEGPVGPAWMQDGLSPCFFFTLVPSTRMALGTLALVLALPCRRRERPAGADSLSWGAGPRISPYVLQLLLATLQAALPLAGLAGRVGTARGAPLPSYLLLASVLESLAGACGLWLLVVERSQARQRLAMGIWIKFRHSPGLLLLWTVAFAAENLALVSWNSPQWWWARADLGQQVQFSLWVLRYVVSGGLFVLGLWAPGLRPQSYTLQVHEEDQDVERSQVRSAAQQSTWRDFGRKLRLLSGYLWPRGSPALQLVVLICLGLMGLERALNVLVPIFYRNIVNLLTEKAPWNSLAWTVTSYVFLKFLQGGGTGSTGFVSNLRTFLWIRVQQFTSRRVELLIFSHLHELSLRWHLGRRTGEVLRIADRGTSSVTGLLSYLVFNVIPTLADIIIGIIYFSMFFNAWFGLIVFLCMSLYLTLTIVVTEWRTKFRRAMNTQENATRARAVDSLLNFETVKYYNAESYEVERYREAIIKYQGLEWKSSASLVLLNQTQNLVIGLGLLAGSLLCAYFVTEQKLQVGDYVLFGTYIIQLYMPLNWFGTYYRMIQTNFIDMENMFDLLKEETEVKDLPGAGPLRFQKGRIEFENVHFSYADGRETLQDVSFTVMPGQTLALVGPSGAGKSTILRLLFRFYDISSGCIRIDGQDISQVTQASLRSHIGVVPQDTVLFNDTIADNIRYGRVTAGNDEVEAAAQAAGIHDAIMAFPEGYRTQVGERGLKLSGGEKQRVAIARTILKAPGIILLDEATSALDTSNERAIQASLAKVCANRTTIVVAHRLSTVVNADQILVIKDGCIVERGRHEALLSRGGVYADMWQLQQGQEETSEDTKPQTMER
Sequence of Integrin beta-1 (Homo sapiens) + Integrin alpha-4 (Homo sapiens) (P05556 whole entry, looked up): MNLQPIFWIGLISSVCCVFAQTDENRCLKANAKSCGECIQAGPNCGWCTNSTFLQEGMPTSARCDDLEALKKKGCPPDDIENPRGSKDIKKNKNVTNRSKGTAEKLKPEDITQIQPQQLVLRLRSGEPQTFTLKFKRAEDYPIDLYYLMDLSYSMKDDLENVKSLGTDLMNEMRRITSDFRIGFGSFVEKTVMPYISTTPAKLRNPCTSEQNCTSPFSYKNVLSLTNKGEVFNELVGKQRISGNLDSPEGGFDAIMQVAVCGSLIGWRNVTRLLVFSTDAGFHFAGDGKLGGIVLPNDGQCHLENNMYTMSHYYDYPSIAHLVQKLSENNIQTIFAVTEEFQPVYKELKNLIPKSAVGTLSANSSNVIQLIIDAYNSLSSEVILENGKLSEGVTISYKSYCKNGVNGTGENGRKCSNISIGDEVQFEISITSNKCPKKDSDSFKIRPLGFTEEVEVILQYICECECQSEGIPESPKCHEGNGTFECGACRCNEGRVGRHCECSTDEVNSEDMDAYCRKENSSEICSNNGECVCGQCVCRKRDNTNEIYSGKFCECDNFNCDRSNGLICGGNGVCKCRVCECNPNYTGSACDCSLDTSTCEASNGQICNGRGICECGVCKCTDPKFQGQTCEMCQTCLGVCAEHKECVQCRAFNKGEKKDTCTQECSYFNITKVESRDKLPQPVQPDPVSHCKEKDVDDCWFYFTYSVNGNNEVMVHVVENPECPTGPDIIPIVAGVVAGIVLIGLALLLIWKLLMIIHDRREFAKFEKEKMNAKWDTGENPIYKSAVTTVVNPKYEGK
Sequence of Integrin beta-1 (Homo sapiens) + Integrin alpha-4 (Homo sapiens) (P13612 whole entry, looked up): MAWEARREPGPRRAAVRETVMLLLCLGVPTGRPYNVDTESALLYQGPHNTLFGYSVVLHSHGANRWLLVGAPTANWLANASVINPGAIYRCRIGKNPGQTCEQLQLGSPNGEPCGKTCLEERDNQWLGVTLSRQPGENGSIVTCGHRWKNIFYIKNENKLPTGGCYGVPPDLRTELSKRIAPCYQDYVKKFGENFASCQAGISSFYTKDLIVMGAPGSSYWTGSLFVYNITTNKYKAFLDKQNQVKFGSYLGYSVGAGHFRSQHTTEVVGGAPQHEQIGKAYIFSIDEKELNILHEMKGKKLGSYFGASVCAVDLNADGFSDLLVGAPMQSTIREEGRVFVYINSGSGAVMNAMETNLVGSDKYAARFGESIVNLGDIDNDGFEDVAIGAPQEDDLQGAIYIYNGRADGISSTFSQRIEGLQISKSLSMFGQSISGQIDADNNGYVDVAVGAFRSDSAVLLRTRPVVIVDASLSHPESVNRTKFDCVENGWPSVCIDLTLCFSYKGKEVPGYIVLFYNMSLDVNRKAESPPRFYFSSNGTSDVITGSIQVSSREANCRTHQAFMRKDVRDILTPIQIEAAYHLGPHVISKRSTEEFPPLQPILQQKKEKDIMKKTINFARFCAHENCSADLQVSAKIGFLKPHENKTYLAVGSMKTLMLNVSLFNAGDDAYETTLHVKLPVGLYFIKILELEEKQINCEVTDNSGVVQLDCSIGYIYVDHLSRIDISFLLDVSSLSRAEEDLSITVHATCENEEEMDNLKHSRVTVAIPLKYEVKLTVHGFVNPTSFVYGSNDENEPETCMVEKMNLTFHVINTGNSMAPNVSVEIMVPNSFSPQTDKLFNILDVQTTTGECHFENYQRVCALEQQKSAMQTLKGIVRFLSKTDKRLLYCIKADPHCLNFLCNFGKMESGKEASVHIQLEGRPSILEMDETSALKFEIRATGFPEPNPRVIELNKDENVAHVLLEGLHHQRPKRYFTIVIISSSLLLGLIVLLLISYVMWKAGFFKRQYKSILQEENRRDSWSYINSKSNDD

CC(=O)[C@@]1(O)CC[C@H]2[C@@H]3C[C@H](C)C4=CC(=O)C=C[C@]4(C)[C@@]3(F)[C@@H](O)C[C@@]21C
63.3%: double positive events [6]
inactive: percent of DMSO control GFP [1] 102% | GFP response vs DMSO [2] 134% | percent response of DMSO control [3] 110% | GFP response vs DMSO [4] 93% | GFP response, % of DMSO [5] 95.2% | vesicle binding response [6] 157% | inhibition [7] 2.58% | superoxide response (% of plate) [8] 99.4% | aptamer binding inhibition [9] 5% | response [10] -0.53% | inhibition [11] 32.1% | response [12] -3.11% | binding (% of control) [13] 101% | efflux inhibition (fraction of control) [14] -0.35 | inhibition [15] 9% | differentiation response [16] 9.83%

COc1ccc(C(=O)N2c3cc4c(cc3C(C)=CC2(C)C)OCO4)cc1
inactive: percent of DMSO control GFP [1] 97.8% | GFP response vs DMSO [2] 103% | percent response of DMSO control [3] 98.9% | GFP response vs DMSO [4] 116% | GFP response, % of DMSO [5] 93.4% | vesicle binding response [6] 40.1% | inhibition [7] -2.53% | superoxide response (% of plate) [8] 98.5% | aptamer binding inhibition [9] 5% | response [10] 4.24% | inhibition [11] -10.4% | response [12] -0.49% | binding (% of control) [13] 96.1% | efflux inhibition (fraction of control) [14] -0.04 | inhibition [15] 10% | differentiation response [16] -1.71%
56.6%: double positive events [6]

COc1ccc(C2CC(c3ccc([N+](=O)[O-])cc3)=NN2C(=O)c2ccccc2)cc1OC (stereo not given)
active: inhibition [11] 65.2% | efflux inhibition (fraction of control) [14] 0.59
64.6%: double positive events [6]
inactive: percent of DMSO control GFP [1] 97.1% | GFP response vs DMSO [2] 101% | percent response of DMSO control [3] 97% | GFP response vs DMSO [4] 108% | GFP response, % of DMSO [5] 116% | vesicle binding response [6] 211% | inhibition [7] 13.4% | superoxide response (% of plate) [8] 79.1% | aptamer binding inhibition [9] 4% | response [10] 6.46% | response [12] -0.24% | binding (% of control) [13] 92.9% | inhibition [15] 0% | differentiation response [16] -12.9%

CC(=O)OCC#CCSc1nc2ccccc2n1C
inactive: percent of DMSO control GFP [1] 97.6% | GFP response vs DMSO [2] 89.7% | percent response of DMSO control [3] 96.7% | GFP response vs DMSO [4] 103% | GFP response, % of DMSO [5] 92.9% | vesicle binding response [6] 163% | inhibition [7] -8.62% | superoxide response (% of plate) [8] 95% | aptamer binding inhibition [9] 2% | response [10] 7.19% | inhibition [11] 14.1% | response [12] 2.63% | binding (% of control) [13] 94.9% | efflux inhibition (fraction of control) [14] -0.21 | inhibition [15] 12% | differentiation response [16] -7.2%
57.8%: double positive events [6]

C/C=C(/C(=C/C)c1ccc(O)cc1)c1ccc(O)cc1
active: efflux inhibition (fraction of control) [14] 0.48
63.9%: double positive events [6]
inactive: percent of DMSO control GFP [1] 90.4% | GFP response vs DMSO [2] 135% | percent response of DMSO control [3] 95.2% | GFP response vs DMSO [4] 81.4% | GFP response, % of DMSO [5] 87.7% | vesicle binding response [6] 170% | inhibition [7] 8.4% | superoxide response (% of plate) [8] 91.4% | aptamer binding inhibition [9] 2% | response [10] -4.98% | inhibition [11] 13.1% | response [12] -1.75% | binding (% of control) [13] 101% | inhibition [15] 4% | differentiation response [16] -7.37%

Cc1cccc(N2CCN(C(=S)c3ccccc3)CC2)c1
63.1%: double positive events [6]
inactive: percent of DMSO control GFP [1] 100% | GFP response vs DMSO [2] 108% | percent response of DMSO control [3] 100% | GFP response vs DMSO [4] 88.7% | GFP response, % of DMSO [5] 90.8% | vesicle binding response [6] 5220% | inhibition [7] -4.6% | superoxide response (% of plate) [8] 101% | aptamer binding inhibition [9] 0% | response [10] -1.25% | inhibition [11] -6.82% | response [12] 1.76% | binding (% of control) [13] 95.3% | efflux inhibition (fraction of control) [14] -0.14 | inhibition [15] 2% | differentiation response [16] -8.55%

NS(=O)(=O)c1cc2c(cc1Cl)NC(C(Cl)Cl)NS2(=O)=O (stereo not given)
63%: double positive events [6]
inactive: percent of DMSO control GFP [1] 100% | GFP response vs DMSO [2] 101% | percent response of DMSO control [3] 102% | GFP response vs DMSO [4] 108% | GFP response, % of DMSO [5] 112% | vesicle binding response [6] 132% | inhibition [7] 2.29% | superoxide response (% of plate) [8] 92.7% | aptamer binding inhibition [9] 4% | response [10] 23.7% | inhibition [11] -6.64% | response [12] 2.72% | binding (% of control) [13] 104% | efflux inhibition (fraction of control) [14] 0.21 | inhibition [15] 4% | differentiation response [16] -9.91%

COc1ccccc1C(=O)Oc1ccc2c(c1)O/C(=C\c1ccncc1)C2=O
inactive: percent of DMSO control GFP [1] 94.7% | GFP response vs DMSO [2] 105% | percent response of DMSO control [3] 97.7% | GFP response vs DMSO [4] 126% | GFP response, % of DMSO [5] 105% | vesicle binding response [6] 274% | inhibition [7] -58.2% | superoxide response (% of plate) [8] 119% | aptamer binding inhibition [9] -1% | response [10] -22.5% | inhibition [11] 3.83% | response [12] 0.47% | binding (% of control) [13] 103% | efflux inhibition (fraction of control) [14] 0.17 | inhibition [15] -9% | differentiation response [16] 10.8%
63.9%: double positive events [6]

CNC(=O)Oc1ccc2c(c1)[C@]1(C)CCN(C)[C@@H]1N2C
inactive: percent of DMSO control GFP [1] 104% | GFP response vs DMSO [2] 102% | percent response of DMSO control [3] 86% | GFP response vs DMSO [4] 112% | GFP response, % of DMSO [5] 122% | vesicle binding response [6] 183% | inhibition [7] 5.69% | superoxide response (% of plate) [8] 98.7% | aptamer binding inhibition [9] 3% | response [10] -21.5% | inhibition [11] -9.24% | response [12] -0.59% | binding (% of control) [13] 104% | efflux inhibition (fraction of control) [14] 0.12 | inhibition [15] 4% | differentiation response [16] -4.99%
62.8%: double positive events [6]

O=C(Cc1ccccc1[N+](=O)[O-])NCCCN1CCOCC1
63.1%: double positive events [6]
inactive: percent of DMSO control GFP [1] 101% | GFP response vs DMSO [2] 101% | percent response of DMSO control [3] 96.4% | GFP response vs DMSO [4] 107% | GFP response, % of DMSO [5] 107% | vesicle binding response [6] 426% | inhibition [7] -4.52% | superoxide response (% of plate) [8] 113% | aptamer binding inhibition [9] 1% | response [10] -20% | inhibition [11] -4.04% | response [12] 0.45% | binding (% of control) [13] 99.9% | efflux inhibition (fraction of control) [14] 0 | inhibition [15] 2% | differentiation response [16] -5.97%
